# Measurements taken from the supplement of paper PMC9794691.
# Assays:
# H1975 [1] = assay: area under confluence curve of osimertinib + compound combination regimen (DTP regrowth); compare to osimertinib-only DTP control AUC of the same experiment (AUC (confluence x time, arbitrary)); conditions: DMSO control AUC in same experiment: 14522
# Procedure, shortened: (§1)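 EGFR-mutant NSCLC lines went into 48-well plates at 20,000–30,000 cells/well in RPMI 1640 with 10% FBS and were kept at 37 °C, 5% CO2. Cells got either the EGFR inhibitor plus a fixed-dose test compound from the start through the persister stage (10–21 days) and then drug-free medium, or the inhibitor alone followed by the test compound. Medium was changed every 3–4 days until wells given only the inhibitor regrew to confluence. The endpoint was the area under the IncuCyte confluence–time curve, calculated in Prism and reported as the median of triplicates where available.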
# HCC2279 [2] = assay: as above
# Procedure, shortened: as §1
# HCC2935 [3] = assay: as above; conditions: DMSO control AUC in same experiment: 11459
# Procedure, shortened: as §1
# HCC4006 [4] = assay: as above
# Procedure, shortened: as §1
# HCC827 [5] = assay: as above
# Procedure, shortened: as §1
# II-18 [6] = assay: as above
# Procedure, shortened: as §1
# H1975 [7] = assay: area under confluence curve of compound monotherapy; compare to DMSO control AUC of the same experiment (AUC (confluence x time, arbitrary))
# Procedure, shortened: (§2)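 Adenocarcinoma lines were grown in RPMI 1640 with 10% FBS at 37 °C and 5% CO2, seeded at 20,000–30,000 cells/well in 48-well plates, and treated the next day with test compound alone at one dose: 1 uM or the highest dose giving <50% parental inhibition. Every 3–4 days the wells were washed with PBS and the drug was refreshed, and medium was drug-free from the DTP stage (10–21 days). IncuCyte tracked confluence until wells given only an EGFR inhibitor regrew. Area under the confluence curve was calculated in Prism, taking the median of triplicates where run, and set beside the vehicle value from the same experiment.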
# HCC2279 [8] = assay: as above
# Procedure, shortened: as §2
# HCC2935 [9] = assay: as above
# Procedure, shortened: as §2
# HCC4006 [10] = assay: as above
# Procedure, shortened: as §2
# HCC827 [11] = assay: as above
# Procedure, shortened: as §2
# II-18 [12] = assay: as above
# Procedure, shortened: as §2
# [13] = 1000 nM, DMSO control AUC in same experiment: 20657
compound,measurement,setting,value
CCN1CCN(Cc2ccc(Nc3ncc(F)c(-c4cc(F)c5nc(C)n(C(C)C)c5c4)n3)nc2)CC1 [Abemaciclib] + C=CC(=O)Nc1cc(Nc2nccc(-c3cn(C)c4ccccc34)n2)c(OC)cc1N(C)CCN(C)C [osimertinib],area under confluence curve,"H1975 [1]; test compound dose 100 nM, dosing schedule: sequential, osimertinib-only DTP control AUC in same experiment: 12533",8980
same,area under confluence curve,"H1975 [1]; test compound dose 100 nM, dosing schedule: upfront, osimertinib-only DTP control AUC in same experiment: 18969",5060
same,area under confluence curve,"HCC2279 [2]; test compound dose 100 nM, dosing schedule: sequential, osimertinib-only DTP control AUC in same experiment: 5698, DMSO control AUC in same experiment: 27284",4410
same,area under confluence curve,"HCC2279 [2]; test compound dose 100 nM, dosing schedule: upfront, osimertinib-only DTP control AUC in same experiment: 30623, DMSO control AUC in same experiment: 27284",12700
same,area under confluence curve,"HCC2935 [3]; test compound dose 100 nM, dosing schedule: sequential, osimertinib-only DTP control AUC in same experiment: 9121",4760
same,area under confluence curve,"HCC2935 [3]; test compound dose 100 nM, dosing schedule: upfront, osimertinib-only DTP control AUC in same experiment: 12748",9300
same,area under confluence curve,"HCC4006 [4]; test compound dose 100 nM, dosing schedule: sequential, osimertinib-only DTP control AUC in same experiment: 14882, DMSO control AUC in same experiment: 10921",8540
same,area under confluence curve,"HCC4006 [4]; test compound dose 100 nM, dosing schedule: upfront, osimertinib-only DTP control AUC in same experiment: 18913, DMSO control AUC in same experiment: 10921",4990
same,area under confluence curve,"HCC827 [5]; test compound dose 100 nM, dosing schedule: sequential, osimertinib-only DTP control AUC in same experiment: 18675, DMSO control AUC in same experiment: 48895",6450
same,area under confluence curve,"HCC827 [5]; test compound dose 100 nM, dosing schedule: upfront, osimertinib-only DTP control AUC in same experiment: 25542, DMSO control AUC in same experiment: 48895",7890
same,area under confluence curve,"II-18 [6]; test compound dose 100 nM, dosing schedule: sequential, osimertinib-only DTP control AUC in same experiment: 3520, DMSO control AUC in same experiment: 13556",1010
same,area under confluence curve,"II-18 [6]; test compound dose 100 nM, dosing schedule: upfront, osimertinib-only DTP control AUC in same experiment: 6532, DMSO control AUC in same experiment: 13556",2540
Cn1cc(CNCC2CCN(c3ncc(C(=O)NO)cn3)CC2)c2ccccc21 [Quisinostat],area under confluence curve,"H1975 [7]; 10 nM, DMSO control AUC in same experiment: 20657",8960
same,area under confluence curve,"HCC2279 [8]; 10 nM, DMSO control AUC in same experiment: 29252",18800
same,area under confluence curve,"HCC2935 [9]; 10 nM, DMSO control AUC in same experiment: 13875",8250
same,area under confluence curve,"HCC4006 [10]; 10 nM, DMSO control AUC in same experiment: 16638",11600
same,area under confluence curve,"HCC827 [11]; 10 nM, DMSO control AUC in same experiment: 27404",25100
same,area under confluence curve,"II-18 [12]; 10 nM, DMSO control AUC in same experiment: 7080",3280
CCn1nc(C2CCN(C(=O)CCO)CC2)nc1-c1cnc(N)c(-c2nnc(C(C)(C)C)o2)n1,area under confluence curve,H1975 [7]; [13],18200
same,area under confluence curve,"HCC2279 [8]; 1000 nM, DMSO control AUC in same experiment: 9426",11400
same,area under confluence curve,"HCC2935 [9]; 1000 nM, DMSO control AUC in same experiment: 13875",11700
same,area under confluence curve,"HCC4006 [10]; 1000 nM, DMSO control AUC in same experiment: 16638",17000
same,area under confluence curve,"HCC827 [11]; 1000 nM, DMSO control AUC in same experiment: 27404",27500
same,area under confluence curve,"II-18 [12]; 1000 nM, DMSO control AUC in same experiment: 18482",14200
C[C@@]1(C(=O)Nc2ccc(F)nc2)CCCN1c1nc(Nc2cc(C3CC3)n[nH]2)c2cccn2n1,area under confluence curve,"H1975 [7]; 100 nM, DMSO control AUC in same experiment: 16540",17600
same,area under confluence curve,"HCC2279 [8]; 100 nM, DMSO control AUC in same experiment: 14404",15900
same,area under confluence curve,"HCC2935 [9]; 100 nM, DMSO control AUC in same experiment: 19215",20700
same,area under confluence curve,"HCC4006 [10]; 100 nM, DMSO control AUC in same experiment: 18415",20100
same,area under confluence curve,"HCC827 [11]; 100 nM, DMSO control AUC in same experiment: 21320",21300
same,area under confluence curve,"II-18 [12]; 100 nM, DMSO control AUC in same experiment: 11834",9980
COc1nn(C)cc1Nc1nccc(-c2c[nH]c3c(NC(=O)[C@@H](C)N4CCN(C)CC4)cccc23)n1,area under confluence curve,"H1975 [7]; 1000 nM, DMSO control AUC in same experiment: 15857",17600
same,area under confluence curve,"HCC2279 [8]; 1000 nM, DMSO control AUC in same experiment: 14404",15500
same,area under confluence curve,"HCC2935 [9]; 1000 nM, DMSO control AUC in same experiment: 19215",20800
same,area under confluence curve,"HCC4006 [10]; 1000 nM, DMSO control AUC in same experiment: 18415",18600
same,area under confluence curve,"HCC827 [11]; 1000 nM, DMSO control AUC in same experiment: 21320",19500
same,area under confluence curve,"II-18 [12]; 1000 nM, DMSO control AUC in same experiment: 11834",5850
Cc1cc(N2C[C@@H](C)N[C@@H](C)C2)ncc1-c1ccc(-c2nc3c(ccn3C)c(=O)[nH]2)cc1,area under confluence curve,H1975 [7]; [13],19600
same,area under confluence curve,"HCC2279 [8]; 1000 nM, DMSO control AUC in same experiment: 40085",40800
same,area under confluence curve,"HCC2935 [9]; 1000 nM, DMSO control AUC in same experiment: 15413",14600
same,area under confluence curve,"HCC4006 [10]; 1000 nM, DMSO control AUC in same experiment: 10921",10500
same,area under confluence curve,"HCC827 [11]; 1000 nM, DMSO control AUC in same experiment: 48895",48800
same,area under confluence curve,"II-18 [12]; 1000 nM, DMSO control AUC in same experiment: 7080",6490
COc1cc(CCc2cc(NC(=O)c3ccc(N4CC(C)NC(C)C4)cc3)n[nH]2)cc(OC)c1 (centres undefined) + C=CC(=O)Nc1cc(Nc2nccc(-c3cn(C)c4ccccc34)n2)c(OC)cc1N(C)CCN(C)C [osimertinib],area under confluence curve,"H1975 [1]; test compound dose 1000 nM, dosing schedule: sequential, osimertinib-only DTP control AUC in same experiment: 12533",3690
same,area under confluence curve,"H1975 [1]; test compound dose 1000 nM, dosing schedule: upfront, osimertinib-only DTP control AUC in same experiment: 18969",17800
same,area under confluence curve,"HCC2279 [2]; test compound dose 1000 nM, dosing schedule: sequential, osimertinib-only DTP control AUC in same experiment: 20224, DMSO control AUC in same experiment: 29252",10100
same,area under confluence curve,"HCC2279 [2]; test compound dose 1000 nM, dosing schedule: upfront, osimertinib-only DTP control AUC in same experiment: 43517, DMSO control AUC in same experiment: 29252",18500
same,area under confluence curve,"HCC2935 [3]; test compound dose 1000 nM, dosing schedule: sequential, osimertinib-only DTP control AUC in same experiment: 9121",9140
same,area under confluence curve,"HCC2935 [3]; test compound dose 1000 nM, dosing schedule: upfront, osimertinib-only DTP control AUC in same experiment: 12748",11800
same,area under confluence curve,"HCC4006 [4]; test compound dose 1000 nM, dosing schedule: sequential, osimertinib-only DTP control AUC in same experiment: 22375, DMSO control AUC in same experiment: 16794",14900
same,area under confluence curve,"HCC4006 [4]; test compound dose 1000 nM, dosing schedule: upfront, osimertinib-only DTP control AUC in same experiment: 24440, DMSO control AUC in same experiment: 16794",8920
same,area under confluence curve,"HCC827 [5]; test compound dose 1000 nM, dosing schedule: sequential, osimertinib-only DTP control AUC in same experiment: 5666, DMSO control AUC in same experiment: 43928",3350
same,area under confluence curve,"HCC827 [5]; test compound dose 1000 nM, dosing schedule: upfront, osimertinib-only DTP control AUC in same experiment: 19044, DMSO control AUC in same experiment: 43928",7760
same,area under confluence curve,"II-18 [6]; test compound dose 1000 nM, dosing schedule: sequential, osimertinib-only DTP control AUC in same experiment: 7374, DMSO control AUC in same experiment: 23373",2610
same,area under confluence curve,"II-18 [6]; test compound dose 1000 nM, dosing schedule: upfront, osimertinib-only DTP control AUC in same experiment: 15065, DMSO control AUC in same experiment: 23373",11500
